From PubChem BioAssay come the findings set out here.

The nature of experiment [1]: drug combination growth inhibition, ovarian cancer – cell-based, oncology-focused library, rucaparib conditional, profiling panel (AID 1508598). As to conditions: patient-derived ovarian cancer cells, CellTiter-Glo viability, 144 h, stronger effect = lower value. For orientation: ATP-based viability assays read luminescence as a measure of living cells.
Experiment [2] is described as follows: chitosan synthesis blockers in C. neoformans – flow cytometry, Cibacron Brilliant Red staining (AID 1347148; call rule not given here;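 also: compound exposure lasted three days at 37 degrees C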). The note with it: Cryptococcus neoformans chitosan, stronger effect = lower value; at 10 µM unless noted.
[3] abbreviates: at 0.000305 µM, OCI-C5x cells, with rucaparib 10 µM, 100% = cells with rucaparib alone.
Where [4] appears, read: at 0.000305 µM, OCI-C5x cells, without rucaparib.
Where [5] appears, read: at 0.000305 µM, OCI-P5x cells, with rucaparib 20 µM, 100% = cells with rucaparib alone.
Where [6] appears, read: at 0.000305 µM, OCI-P5x cells, without rucaparib.
[7] abbreviates: at 0.00122 µM, OCI-C5x cells, with rucaparib 10 µM, 100% = cells with rucaparib alone.
Setting [8] is: at 0.00122 µM, OCI-C5x cells, without rucaparib.
Where [9] appears, read: at 0.00122 µM, OCI-P5x cells, with rucaparib 20 µM, 100% = cells with rucaparib alone.
[10] abbreviates: at 0.00122 µM, OCI-P5x cells, without rucaparib.
The mark [11] stands for this setting: at 0.00488 µM, OCI-C5x cells, with rucaparib 10 µM, 100% = cells with rucaparib alone.
Setting [12] is: at 0.00488 µM, OCI-C5x cells, without rucaparib.
The mark [13] stands for this setting: at 0.00488 µM, OCI-P5x cells, with rucaparib 20 µM, 100% = cells with rucaparib alone.
Setting [14] is: at 0.00488 µM, OCI-P5x cells, without rucaparib.
Where [15] appears, read: at 0.0195 µM, OCI-C5x cells, with rucaparib 10 µM, 100% = cells with rucaparib alone.
[16] abbreviates: at 0.0195 µM, OCI-C5x cells, without rucaparib.
Where [17] appears, read: at 0.0195 µM, OCI-P5x cells, with rucaparib 20 µM, 100% = cells with rucaparib alone.
Setting [18] is: at 0.0195 µM, OCI-P5x cells, without rucaparib.
The mark [19] stands for this setting: at 0.0781 µM, OCI-C5x cells, with rucaparib 10 µM, 100% = cells with rucaparib alone.
The mark [20] stands for this setting: at 0.0781 µM, OCI-C5x cells, without rucaparib.
[21] abbreviates: at 0.0781 µM, OCI-P5x cells, with rucaparib 20 µM, 100% = cells with rucaparib alone.
Setting [22] is: at 0.0781 µM, OCI-P5x cells, without rucaparib.
[23] abbreviates: at 0.313 µM, OCI-C5x cells, with rucaparib 10 µM, 100% = cells with rucaparib alone.
Where [24] appears, read: at 0.313 µM, OCI-C5x cells, without rucaparib.
Where [25] appears, read: at 0.313 µM, OCI-P5x cells, with rucaparib 20 µM, 100% = cells with rucaparib alone.
Where [26] appears, read: at 0.313 µM, OCI-P5x cells, without rucaparib.
Where [27] appears, read: at 1.25 µM, OCI-C5x cells, with rucaparib 10 µM, 100% = cells with rucaparib alone.
The mark [28] stands for this setting: at 1.25 µM, OCI-C5x cells, without rucaparib.
The mark [29] stands for this setting: at 1.25 µM, OCI-P5x cells, with rucaparib 20 µM, 100% = cells with rucaparib alone.
The mark [30] stands for this setting: at 1.25 µM, OCI-P5x cells, without rucaparib.
[31] abbreviates: at 5 µM, OCI-C5x cells, with rucaparib 10 µM, 100% = cells with rucaparib alone.
Setting [32] is: at 5 µM, OCI-C5x cells, without rucaparib.
Where [33] appears, read: at 5 µM, OCI-P5x cells, with rucaparib 20 µM, 100% = cells with rucaparib alone.
The mark [34] stands for this setting: at 5 µM, OCI-P5x cells, without rucaparib.

Unmarked numbers belong to inactive results. Calls of active or inactive are those of the source.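 The calls were made as follows, unless noted: active = normalized viability below 100% at a tested concentration; inactive = the rest.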

By viability is commonly meant a per cent measure of how many cells are alive, often set against a control. For `CC(C)[C@@]12O[C@@H]1[C@@H]1O[C@]13[C@]1(O[C@@H]1C[C@@H]1C4=C(CC[C@@]13C)C(=O)OC4)[C@@H]2O`, the viability in experiment [1] (setting [3]) was 33.2% (active); in experiment [1] (setting [4]), 23.2% (active); in experiment [1] (setting [5]) it was 11.8% (active); in experiment [1] (setting [6]), 6.41% (active); in experiment [1] (setting [7]) it was 19.5% (active); in experiment [1] (setting [8]) it was 15.4% (active). The viability in experiment [1] (setting [9]) is 12.6% (active); in experiment [1] (setting [10]), 7.08% (active); in experiment [1] (setting [11]), 8% (active); in experiment [1] (setting [12]), 7.6% (active); in experiment [1] (setting [13]) it was 13.9% (active); in experiment [1] (setting [14]) it was 8.9% (active). Further, the viability in experiment [1] (setting [15]) was 10.1% (active); in experiment [1] (setting [16]) it was 8.03% (active); in experiment [1] (setting [17]) it was 12.6% (active); in experiment [1] (setting [18]), 8.76% (active); in experiment [1] (setting [19]) it was 9.57% (active); in experiment [1] (setting [20]), 9.36% (active). The viability in experiment [1] (setting [21]) is 11.1% (active); in experiment [1] (setting [22]), 9.41% (active); in experiment [1] (setting [23]), 9.16% (active); in experiment [1] (setting [24]), 10.5% (active); in experiment [1] (setting [25]) it was 12.1% (active); in experiment [1] (setting [26]) it was 8.22% (active). Further, the viability in experiment [1] (setting [27]) is 9.48% (active); in experiment [1] (setting [28]), 10% (active); in experiment [1] (setting [29]), 9.34% (active); in experiment [1] (setting [30]), 8.5% (active); in experiment [1] (setting [31]), 9.2% (active); in experiment [1] (setting [32]), 8.72% (active). Also, the viability is 10.3% (active) in experiment [1] (setting [33]) and 6.87% (active) in experiment [1] (setting [34]).

Take `C/C(=C\c1csc(C)n1)[C@H]1C[C@@H]2O[C@@H]2CCC[C@H](C)[C@H](O)[C@@H](C)C(=O)C(C)(C)[C@H](O)CC(=O)O1`: the viability was 72.1% (active) in experiment [1] (setting [3]); 52.1% (active) in experiment [1] (setting [4]); 73.7% (active) in experiment [1] (setting [5]); 30% (active) in experiment [1] (setting [6]); 41.4% (active) in experiment [1] (setting [7]); 28.8% (active) in experiment [1] (setting [8]). In addition, the viability in experiment [1] (setting [9]) was 57.4% (active); in experiment [1] (setting [10]), 15.9% (active); in experiment [1] (setting [11]) it was 27.2% (active); in experiment [1] (setting [12]) it was 23.1% (active); in experiment [1] (setting [13]) it was 51% (active); in experiment [1] (setting [14]), 16.8% (active). Besides, the viability in experiment [1] (setting [15]) is 29.1% (active); in experiment [1] (setting [16]), 22% (active); in experiment [1] (setting [17]), 53.1% (active); in experiment [1] (setting [18]) it was 17% (active); in experiment [1] (setting [19]), 29.4% (active); in experiment [1] (setting [20]) it was 22.1% (active). The viability in experiment [1] (setting [21]) is 57% (active); in experiment [1] (setting [22]), 17.9% (active); in experiment [1] (setting [23]), 29.6% (active); in experiment [1] (setting [24]), 24% (active); in experiment [1] (setting [25]), 46.5% (active); in experiment [1] (setting [26]) it was 15.9% (active). The viability in experiment [1] (setting [27]) is 25.2% (active); in experiment [1] (setting [28]), 24.3% (active); in experiment [1] (setting [29]) it was 46.3% (active); in experiment [1] (setting [30]), 14.6% (active); in experiment [1] (setting [31]), 52.3% (active); in experiment [1] (setting [32]), 41.6% (active). For the same molecule, the results for the viability in experiment [1] (setting [33]) and in experiment [1] (setting [34]) were 43.6% (active) and 17.3% (active), respectively.

As for `CC(CCC(=O)O)CC(C)CC(C)C(=O)/C=C(\O)C(C)CC(C)C/C=C/C(C)C(O)C(C)C(O)CC1CCC(C)(C2CCC(C)(C(C)O)O2)O1` (stereo not given), in experiment [2], the fold fluorescence was 5.45 [at 70.5 µM].

For `O=C1CS[C@@H](c2ccccc2Cl)c2cc(Cl)ccc2N1`, the fold fluorescence in experiment [2] is 10.4 [at 154.2 µM].

`CCNC(=O)[C@@H]1O[C@H](n2cnc3c(N)ncnc32)C(O)[C@@H]1O` (stereo not given in full): the fold fluorescence in experiment [2] is 4.97 [at 162.2 µM].

For `CN1C(=O)[C@@]23CC4=CC=C[C@@H](O)[C@@H]4N2C(=O)[C@]1(CO)SS3`, the fold fluorescence in experiment [2] is 7.1 [at 153.2 µM].

`C/C1=C/C(=O)O[C@H]2C[C@H](CC[C@@H](C)/C=C\CC1)O[C@](O)([C@H]1CSC(=O)N1)C2`: the fold fluorescence in experiment [2] was 6.99 [at 126.4 µM].

For `CCCCCCCCCCCCCCCCOC[C@H](O)COP(=O)([O-])OCC[N+](C)(C)C`, the fold fluorescence in experiment [2] is 3.83.
